Measurements published in PubChem BioAssay (Tox21).
Unmarked numbers belong to inactive results. Results filed as inconclusive are left out. Entries that show only a call come without a potency. Active and inactive are the calls of the source. Unless noted, the call rests on the fitted dose curve; in most records, active means well fitted curve in the direction sought with a large enough effect in the repeat runs; inconclusive means weak or mixed curves; inactive means no such curve, though single readings can be large; an effect the other way counts as inactive or inconclusive.

Assays:
[1] = qHTS assay to identify small molecule agonists of the sonic hedgehog signaling (Shh) pathway (AID 1259368; calls by dose curve;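 further: NIH/3T3-derived 3T3Gli1-Luc cells carrying a stable Gli1-driven firefly luciferase reporter; series mostly up to about 92 µM; nearly all actives have a fitted effect of over 15% in size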)
Summary of the method: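 Luminescence was read after 30 min at room temperature with luciferase reagent. Before that, 3T3Gli1-Luc cells (NIH/3T3 clone, stable Gli1-Luc reporter; 2,000/well) were exposed to compounds for 24 hr at 37C, 5% CO2, compounds being added 4 hr post-plating.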

[2] = qHTS assay to identify small molecule agonists of the androgen receptor (AR) signaling pathway in the presence of an antagonist - cell viability counter screen (AID 1259379);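 further: MDA-kb2 human breast cancer cells carrying an MMTV luciferase reporter; series mostly up to about 92 µM; nearly all actives have a fitted effect of over 25% in size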
Summary of the method: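 Cytotoxicity counter-screen run in the same wells as the nilutamide-challenged (3.0 µM final) AR agonist assay in MDA-kb2 cells. Compounds tested at 15 concentrations for 16 h, 37 °C without CO2; CellTiter-Fluor fluorescence read.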

[3] = qHTS assay to identify small molecule antagonists of the estrogen receptor beta (ER-beta) signaling pathway - cell viability counter screen (AID 1259382);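 further: HEK293T cells carrying ER-beta-UAS-bla reporter stimulated with estradiol; series mostly up to about 92 µM; nearly all actives have a fitted effect of over 55% in size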
Summary of the method: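 Cytotoxicity was measured in the same wells by CellTiter-Glo luminescence after 30 min at room temperature. Cells were ER-beta-bla HEK293T in charcoal-stripped serum, given compound together with 1 nM E2 and incubated 16 h at 37C.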

[4] = target: Estrogen receptor (Homo sapiens) (UniProt P03372); test: qHTS assay to identify small molecule agonists of the estrogen receptor alpha (ER-alpha) signaling pathway in the presence of an antagonist (AID 1259383; calls by dose curve; further: top concentration of the series differs between compounds; nearly all actives have a fitted effect of over 15% in size)
Sequence of Estrogen receptor (Homo sapiens) (P03372 whole entry, looked up): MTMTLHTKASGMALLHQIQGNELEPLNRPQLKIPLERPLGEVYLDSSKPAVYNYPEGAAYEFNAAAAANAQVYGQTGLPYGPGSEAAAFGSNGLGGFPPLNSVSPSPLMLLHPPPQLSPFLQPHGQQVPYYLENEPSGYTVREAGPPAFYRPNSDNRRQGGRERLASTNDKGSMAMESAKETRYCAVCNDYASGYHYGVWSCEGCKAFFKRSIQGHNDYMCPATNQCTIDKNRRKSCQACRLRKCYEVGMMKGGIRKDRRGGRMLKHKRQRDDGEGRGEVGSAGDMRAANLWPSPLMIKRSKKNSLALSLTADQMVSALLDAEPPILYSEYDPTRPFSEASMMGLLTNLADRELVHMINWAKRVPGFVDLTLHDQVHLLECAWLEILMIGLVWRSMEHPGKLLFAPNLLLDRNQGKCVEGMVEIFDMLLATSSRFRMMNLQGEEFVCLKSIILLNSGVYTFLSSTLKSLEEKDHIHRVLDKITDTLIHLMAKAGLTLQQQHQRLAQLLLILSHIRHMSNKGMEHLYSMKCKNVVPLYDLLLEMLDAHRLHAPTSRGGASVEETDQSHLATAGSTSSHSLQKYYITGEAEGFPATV
Summary of the method: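 Agonist-mode confirmation run in the presence of 10.0nM (final) ICI-182,780 antagonist. The reporter was ERE-driven luciferase in VM7Luc4E2 cells, grown in charcoal-stripped serum. Cells were exposed to 15-concentration compound series for 22hr, then ONE-Glo luminescence was read.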

[5] = qHTS assay to identify small molecule agonists or antagonists of the thyroid stimulating hormone receptor (TSHR) signaling pathway - wild type cell line counter screen (AID 1259384; calls by dose curve)
Summary of the method: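 Counter screen in untransfected Hek293: compounds (15-point titration, triplicate) plus phosphodiesterase inhibitor Ro20-1724 added after 18 h plating; 30 min RT. Intracellular cAMP via competitive d2/cryptate immunoassay, 1 h incubation.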

[6] = target: Thyrotropin receptor (Homo sapiens) (UniProt P16473); test: qHTS assay to identify small molecule antagonists of the thyroid stimulating hormone receptor (TSHR) signaling pathway (AID 1259385; calls by dose curve; further: nearly all actives have a fitted effect of over 20% in size)
Sequence of Thyrotropin receptor (Homo sapiens) (P16473 whole entry, looked up): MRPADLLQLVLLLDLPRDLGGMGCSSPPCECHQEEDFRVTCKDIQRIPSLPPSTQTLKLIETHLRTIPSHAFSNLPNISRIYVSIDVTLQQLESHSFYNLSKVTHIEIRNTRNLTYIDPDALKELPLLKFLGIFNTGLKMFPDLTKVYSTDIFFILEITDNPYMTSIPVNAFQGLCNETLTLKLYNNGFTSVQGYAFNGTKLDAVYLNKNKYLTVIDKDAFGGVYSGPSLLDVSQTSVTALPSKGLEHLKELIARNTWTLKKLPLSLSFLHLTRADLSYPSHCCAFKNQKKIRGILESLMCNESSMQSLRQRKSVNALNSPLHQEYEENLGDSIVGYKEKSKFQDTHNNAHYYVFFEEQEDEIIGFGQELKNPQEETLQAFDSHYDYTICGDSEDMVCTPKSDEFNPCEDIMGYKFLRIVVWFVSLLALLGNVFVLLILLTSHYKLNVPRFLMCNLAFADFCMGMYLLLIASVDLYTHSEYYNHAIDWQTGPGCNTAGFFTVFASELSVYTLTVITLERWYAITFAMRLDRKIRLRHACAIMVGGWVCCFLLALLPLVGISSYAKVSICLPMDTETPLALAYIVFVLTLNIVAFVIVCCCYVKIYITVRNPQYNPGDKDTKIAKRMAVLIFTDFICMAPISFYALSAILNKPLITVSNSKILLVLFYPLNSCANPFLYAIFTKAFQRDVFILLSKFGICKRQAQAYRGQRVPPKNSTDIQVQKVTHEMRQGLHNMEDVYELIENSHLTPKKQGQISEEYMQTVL
Summary of the method: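 Antagonist mode: compound-treated TSHR-expressing HEK293 cells were stimulated with 1.5 ng/mL TSH (final) in presence of Ro20-1724 for 30 min at RT. HTRF cAMP detection after 1 h; each compound tested at 15 concentrations, triplicate.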

[7] = qHTS assay to identify small molecule agonists of the estrogen receptor alpha (ER-alpha) signaling pathway in the presence of an antagonist - cell viability counter screen (AID 1259386); further: series mostly up to about 92 µM; nearly all actives have a fitted effect of over 30% in size
Summary of the method: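 Compounds tested at 15 concentrations for 22 h at 37C alongside 10.0nM (final) ICI-182,780 antagonist, in VM7Luc4E2 cells grown in phenol red-free, charcoal-stripped medium. Viability read by CellTiter-Fluor fluorescence after 1 h reagent incubation.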

[8] = target: Progesterone receptor (Homo sapiens) (UniProt P06401); test: qHTS assay to identify small molecule agonists of the progesterone receptor (PR) signaling pathway (AID 1346784; calls by dose curve; further: nearly all actives have a fitted effect of over 30% in size)
Sequence of Progesterone receptor (Homo sapiens) (P06401 whole entry, looked up): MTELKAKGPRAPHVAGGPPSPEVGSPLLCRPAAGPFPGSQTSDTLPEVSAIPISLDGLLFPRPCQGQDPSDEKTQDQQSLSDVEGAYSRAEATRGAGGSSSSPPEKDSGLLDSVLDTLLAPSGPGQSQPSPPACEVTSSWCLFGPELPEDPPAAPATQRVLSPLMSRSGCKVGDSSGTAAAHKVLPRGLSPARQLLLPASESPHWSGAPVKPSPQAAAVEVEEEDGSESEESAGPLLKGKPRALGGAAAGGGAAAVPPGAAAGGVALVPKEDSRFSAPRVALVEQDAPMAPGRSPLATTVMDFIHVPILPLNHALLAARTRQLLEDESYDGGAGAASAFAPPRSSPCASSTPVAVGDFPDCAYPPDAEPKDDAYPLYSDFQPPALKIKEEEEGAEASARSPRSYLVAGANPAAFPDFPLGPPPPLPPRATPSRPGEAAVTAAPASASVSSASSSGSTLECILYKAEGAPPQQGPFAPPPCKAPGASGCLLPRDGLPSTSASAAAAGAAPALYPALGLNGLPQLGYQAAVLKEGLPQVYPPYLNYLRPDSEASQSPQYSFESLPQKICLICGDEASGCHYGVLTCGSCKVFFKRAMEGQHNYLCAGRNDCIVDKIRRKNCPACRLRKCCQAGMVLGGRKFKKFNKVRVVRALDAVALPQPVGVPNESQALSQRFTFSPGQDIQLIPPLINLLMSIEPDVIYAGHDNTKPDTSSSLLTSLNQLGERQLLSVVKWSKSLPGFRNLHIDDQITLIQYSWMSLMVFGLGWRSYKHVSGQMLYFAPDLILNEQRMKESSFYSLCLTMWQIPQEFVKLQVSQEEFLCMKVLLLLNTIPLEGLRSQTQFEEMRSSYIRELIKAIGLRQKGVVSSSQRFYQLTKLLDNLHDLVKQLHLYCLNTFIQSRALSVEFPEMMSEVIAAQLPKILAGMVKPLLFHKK
Summary of the method: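 Cells (PR-UAS-bla HEK 293T, GripTite) were plated in assay medium containing 2% charcoal-stripped FBS and incubated 6 hr. Test compounds in DMSO were added for 16 hr at 37C. FRET substrate was then loaded for 2 hr at room temperature before fluorescence reading.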

[9] = target: Progesterone receptor (Homo sapiens) (UniProt P06401); test: qHTS assay to identify small molecule antagonists of the progesterone receptor (PR) signaling pathway (AID 1346795; active means well fitted inhibition curve with a large enough effect in the signal ratio in the repeat runs, not every such curve was filed as active; the % refers to the signal ratio; further: potency means the concentration at half of the fitted maximal effect)
Summary of the method: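 Antagonist mode: compounds tested against 1 nM (final) promegestone stimulation in HEK293T cells expressing PR-UAS-bla reporter, 16 hr at 37C, 5% CO2; beta-lactamase activity detected via B/G FRET substrate after 2 hr at room temperature.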

[10] = qHTS assay to identify small molecule antagonists of the progesterone receptor (PR) signaling pathway - cell viability counter screen (AID 1346798); further: nearly all actives have a fitted effect of over 50% in size; further: potency means the concentration at half of the fitted maximal effect
Summary of the method: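 Counter screen for cytotoxicity: viability of PR-UAS-bla HEK293T cells was measured with CellTiter-Glo luminescence following 16 hr compound exposure in the presence of R5020.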

[11] = qHTS assay to identify small molecule agonists of the progesterone receptor (PR) signaling pathway - cell viability counter screen (AID 1346799; calls by dose curve; further: nearly all actives have a fitted effect of over 45% in size)
Summary of the method: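 Cells (PR-UAS-bla HEK293T) are plated at 3,000/well in 2% charcoal-stripped FBS medium, rested 6 hr, dosed and incubated 16 hr at 37C. CellTiter-Glo is then added and luminescence measured after 30 min at room temperature.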

[12] = qHTS assay to identify small molecule antagonists of the TGF-beta/Smad signaling pathway - cell viability counter screen (AID 1346824); further: nearly all actives have a fitted effect of over 50% in size
Summary of the method: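 Cytotoxicity counter-screen run in the same wells as the beta-lactamase Smad reporter read: CellTiter-Glo luminescence after 30 min at room temperature. HEK 293T SBE-bla cells had 5 hr compound exposure at 37 C with TGF-beta1 (0.25 ng/mL stock).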

[13] = qHTS assay to identify small molecule agonists of the TGF-beta/Smad signaling pathway - cell viability counter screen (AID 1346829); further: top concentration of the series differs between compounds; nearly all actives have a fitted effect of over 45% in size
Summary of the method: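 Luminescence from CellTiter-Glo, read after a 30 min room-temperature incubation, gives cell viability of SBE-bla HEK 293T cells treated 5 hr with compounds at 37 C.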

[14] = qHTS assay to identify small molecule agonists of the TGF-beta/Smad signaling pathway (AID 1346859; active means well fitted activation curve with a large enough effect in the signal ratio in the repeat runs, not every such curve was filed as active; the % refers to the signal ratio; further: series mostly up to about 77 µM)
Summary of the method: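 Reporter line: HEK 293T with stably integrated SBE-controlled beta-lactamase. Compound exposure lasts 5 hr at 37 C and 5% CO2; substrate loading follows for 2 hr at room temperature, with emission read at 460 and 530 nm.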

[15] = target: Thyrotropin-releasing hormone receptor (Homo sapiens) (UniProt P34981); test: qHTS assay to identify small molecule antagonists of the thyrotropin-releasing hormone receptor (TRHR) signaling pathway (AID 1346877; active means well fitted inhibition curve with a large enough effect in the repeat runs, not every such curve was filed as active; further: series mostly up to about 51 µM)
Sequence of Thyrotropin-releasing hormone receptor (Homo sapiens) (P34981 whole entry, looked up): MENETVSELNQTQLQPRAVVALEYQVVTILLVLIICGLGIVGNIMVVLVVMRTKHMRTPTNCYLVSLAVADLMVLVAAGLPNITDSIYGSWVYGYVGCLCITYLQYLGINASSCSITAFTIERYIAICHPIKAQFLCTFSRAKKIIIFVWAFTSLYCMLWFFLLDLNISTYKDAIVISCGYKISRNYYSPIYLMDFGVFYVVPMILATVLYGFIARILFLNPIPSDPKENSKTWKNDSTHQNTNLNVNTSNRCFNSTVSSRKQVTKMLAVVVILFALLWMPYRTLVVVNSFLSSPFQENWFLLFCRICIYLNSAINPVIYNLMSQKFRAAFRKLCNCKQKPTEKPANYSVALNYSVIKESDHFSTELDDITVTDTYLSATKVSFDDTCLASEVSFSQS
Summary of the method: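 Antagonist mode: after a 5 min room-temperature compound exposure, cells were stimulated with 1 nM (final) TRH. Dye-loaded TRHR-HEK293 cells were used, and calcium-dependent fluorescence was followed for 3 min, with 15-point titrations run in triplicate.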

[16] = qHTS assay to identify small molecule agonists of the estrogen receptor beta (ER-beta) signaling pathway - cell viability counter screen (AID 1259380); further: nearly all actives have a fitted effect of over 30% in size; further: potency means the concentration at half of the fitted maximal effect
Summary of the method: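 Cell viability counter screen: CellTiter-Glo luminescence (30 min, room temperature) measured in the same wells as the beta-lactamase readout, after 16 hr compound exposure at 37C of ER-beta-bla HEK293T cells in 2% charcoal-stripped FBS medium.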

[17] = qHTS assay to identify small molecule antagonists of the sonic hedgehog signaling (Shh) pathway (AID 1259369; calls by dose curve; further: nearly all actives have a fitted effect of over 45% in size)
Summary of the method: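 Antagonist mode: compound added to 3T3 Gli1-Luc cells followed by conditioned-medium stimulation, 24 h at 37 C, 5% CO2. Inhibition taken as loss of Gli1-driven luciferase luminescence.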

[18] = target: Androgen receptor (Homo sapiens) (UniProt P10275); test: qHTS assay to identify small molecule agonists of the androgen receptor (AR) signaling pathway in the presence of an antagonist (AID 1259381; calls by dose curve; further: nearly all actives have a fitted effect of over 15% in size)
Sequence of Androgen receptor (Homo sapiens) (P10275 whole entry, looked up): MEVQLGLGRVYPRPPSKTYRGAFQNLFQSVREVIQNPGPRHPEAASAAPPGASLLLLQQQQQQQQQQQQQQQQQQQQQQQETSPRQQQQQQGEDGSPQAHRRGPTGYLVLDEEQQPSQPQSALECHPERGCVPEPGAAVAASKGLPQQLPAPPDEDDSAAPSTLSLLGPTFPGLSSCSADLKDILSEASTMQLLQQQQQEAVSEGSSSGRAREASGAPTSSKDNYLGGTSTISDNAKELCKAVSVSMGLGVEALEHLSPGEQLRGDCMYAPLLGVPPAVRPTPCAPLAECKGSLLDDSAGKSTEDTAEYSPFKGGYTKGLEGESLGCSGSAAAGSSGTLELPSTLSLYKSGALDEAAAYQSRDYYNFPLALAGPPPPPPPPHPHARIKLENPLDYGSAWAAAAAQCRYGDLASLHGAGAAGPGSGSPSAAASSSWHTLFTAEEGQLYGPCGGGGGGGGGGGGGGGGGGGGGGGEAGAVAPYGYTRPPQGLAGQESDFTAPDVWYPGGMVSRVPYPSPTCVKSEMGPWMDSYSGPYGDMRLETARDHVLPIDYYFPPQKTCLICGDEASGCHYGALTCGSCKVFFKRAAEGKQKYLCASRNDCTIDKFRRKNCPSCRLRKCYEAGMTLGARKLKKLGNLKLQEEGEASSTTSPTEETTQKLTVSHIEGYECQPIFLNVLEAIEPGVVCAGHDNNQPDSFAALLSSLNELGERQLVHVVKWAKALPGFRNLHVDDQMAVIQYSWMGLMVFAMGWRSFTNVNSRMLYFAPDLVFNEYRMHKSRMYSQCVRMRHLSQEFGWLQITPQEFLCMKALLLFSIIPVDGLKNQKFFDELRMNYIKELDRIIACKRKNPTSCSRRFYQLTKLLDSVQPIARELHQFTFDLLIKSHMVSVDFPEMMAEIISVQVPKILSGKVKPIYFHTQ
Summary of the method: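 Agonist-mode confirmation run against 3.0 uM final nilutamide: compounds titrated at 15 concentrations onto MDA-kb2 MMTV-luciferase reporter cells. Luminescence measured with ONE-Glo following 16 hr incubation, 37C, 0% CO2.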

CS(=O)(=O)c1ccc([C@@H](O)[C@@H](CF)NC(=O)C(Cl)Cl)cc1
Potency [1]: inactive
Potency [2]: inactive
outcome [3]: inactive
Potency [4]: inactive
outcome [5]: inactive
Potency [6]: inactive
Potency [7]: inactive
Potency [8]: inactive
Potency [9]: inactive
Potency [10]: inactive
Potency [11]: inactive
outcome [12]: inactive
outcome [13]: inactive
outcome [14]: inactive
outcome [15]: inactive

CC(C)C[C@H](NC(=O)OCC1c2ccccc2-c2ccccc21)C(=O)O
Potency [1]: inactive
Potency [2]: inactive
Potency [16]: 61.1 µM (active)
outcome [5]: inactive
Potency [6]: inactive
Potency [7]: inactive
Potency [8]: inactive
Potency [10]: inactive
Potency [11]: inactive
outcome [12]: inactive
outcome [13]: inactive

O=C(O)[C@@H](O)[C@H](O)[C@H](O)[C@@H](O)C(=O)O
Potency [1]: inactive
Potency [2]: inactive
Potency [16]: inactive
outcome [3]: inactive
outcome [5]: inactive
Potency [6]: inactive
Potency [8]: inactive
Potency [9]: inactive
Potency [10]: inactive
Potency [11]: inactive
outcome [12]: inactive
outcome [14]: inactive
outcome [15]: inactive

Nc1ccc2ccccc2c1S(=O)(=O)O
Potency [17]: inactive
Potency [2]: inactive
Potency [16]: inactive
outcome [3]: inactive
outcome [5]: inactive
Potency [6]: inactive
Potency [7]: inactive
Potency [8]: inactive
Potency [9]: inactive
Potency [10]: inactive
Potency [11]: inactive
outcome [12]: inactive
outcome [13]: inactive
outcome [14]: inactive
outcome [15]: inactive

C=CCc1cc(OC)c(O)c(C(=O)NCCO)c1
Potency [1]: inactive
Potency [2]: inactive
outcome [3]: inactive
Potency [4]: inactive
outcome [5]: inactive
Potency [6]: inactive
Potency [7]: inactive
Potency [8]: inactive
Potency [9]: inactive
Potency [10]: inactive
Potency [11]: inactive
outcome [12]: inactive
outcome [13]: inactive
outcome [14]: inactive

Cc1nc(-c2ccccn2)ncc1C(=O)Nn1cc(C)c2cc(F)ccc21
Potency [1]: inactive
Potency [2]: inactive
Potency [18]: inactive
Potency [4]: inactive
outcome [5]: inactive
Potency [6]: inactive
Potency [7]: inactive
Potency [8]: inactive
Potency [10]: 30.6 µM (active)
outcome [12]: inactive
outcome [13]: inactive
outcome [14]: inactive
outcome [15]: inactive

OCC(CBr)(CBr)CBr
Potency [1]: inactive
Potency [2]: inactive
outcome [3]: inactive
Potency [4]: inactive
outcome [5]: inactive
Potency [6]: inactive
Potency [7]: inactive
Potency [8]: inactive
Potency [9]: 34.2 µM (active)
Potency [10]: inactive
outcome [12]: inactive
outcome [13]: inactive
outcome [14]: inactive
outcome [15]: inactive

COc1ccccc1OCC(O)COC(N)=O (centres undefined)
Potency [1]: inactive
outcome [3]: inactive
Potency [4]: inactive
Potency [6]: inactive
Potency [7]: inactive
Potency [8]: inactive
Potency [9]: inactive
Potency [10]: inactive
Potency [11]: inactive
outcome [12]: inactive
outcome [14]: inactive
outcome [15]: inactive

CC/C=C\CCOC(=O)CCCCC
Potency [1]: inactive
Potency [2]: inactive
Potency [16]: inactive
outcome [3]: inactive
Potency [4]: inactive
Potency [8]: inactive
Potency [9]: inactive
Potency [10]: inactive
Potency [11]: inactive
outcome [12]: inactive
outcome [13]: inactive
outcome [14]: inactive
outcome [15]: inactive

CN1CCN(C2=Nc3cc(F)ccc3Cc3ccccc32)CC1
Potency [1]: inactive
Potency [2]: inactive
Potency [18]: inactive
Potency [4]: inactive
outcome [5]: inactive
Potency [6]: inactive
Potency [7]: inactive
Potency [8]: inactive
Potency [9]: 18.8 µM (active)
Potency [11]: inactive
outcome [12]: inactive
outcome [13]: inactive
outcome [14]: inactive
outcome [15]: inactive
